Source: PubChem BioAssay (The Scripps Research Institute Molecular Screening Center)
A selection: hits, their analogues and other compounds. The true share with any hit is near 3.4%.
FBW7 act – human FBW7 E3 ligase activation, primary screen; Q969H0; AlphaScreen FBW7–phospho-cyclin E peptide binding, activator screen; normalized activity (activation), % at 26.1 µM; 0.13% of 650,000 active; AID 1259310; in the data active = normalized activity above about 1.9%;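 also: purified mutant Fbw7 with reduced substrate affinity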
Target sequence (Q969H0 whole entry, looked up): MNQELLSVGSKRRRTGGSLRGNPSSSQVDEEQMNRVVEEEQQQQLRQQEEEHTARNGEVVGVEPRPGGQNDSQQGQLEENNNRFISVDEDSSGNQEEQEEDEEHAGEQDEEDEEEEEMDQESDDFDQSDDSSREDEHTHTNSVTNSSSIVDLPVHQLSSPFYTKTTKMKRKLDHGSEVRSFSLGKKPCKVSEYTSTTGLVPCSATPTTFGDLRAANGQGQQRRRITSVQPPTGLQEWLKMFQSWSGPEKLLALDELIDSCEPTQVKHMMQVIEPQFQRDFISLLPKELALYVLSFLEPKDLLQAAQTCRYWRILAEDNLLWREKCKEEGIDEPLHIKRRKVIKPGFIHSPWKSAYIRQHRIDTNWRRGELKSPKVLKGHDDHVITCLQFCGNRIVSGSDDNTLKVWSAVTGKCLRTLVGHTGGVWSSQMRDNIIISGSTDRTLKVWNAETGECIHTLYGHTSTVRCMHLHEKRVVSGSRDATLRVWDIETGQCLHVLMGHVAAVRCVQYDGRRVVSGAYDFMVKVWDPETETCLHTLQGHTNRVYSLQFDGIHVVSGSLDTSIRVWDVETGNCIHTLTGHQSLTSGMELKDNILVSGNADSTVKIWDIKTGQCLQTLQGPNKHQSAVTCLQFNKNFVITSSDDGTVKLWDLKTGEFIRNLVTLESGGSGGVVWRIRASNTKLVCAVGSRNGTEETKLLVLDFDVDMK
TEAD-YAP block – TEAD-YAP interaction inhibition; HEK-TIYL cells, TEAD-Gal4/YAP UAS-luciferase luminescence; inhibition, % at 9.12 µM; 1.4% of 640,000 active; AID 1259422; in the data active = inhibition above about 32%
MITF inh – inhibitors of human MITF; O75030; AlphaScreen MITF homodimerization, bead proximity signal; AID 1259374; 0.91% of 650,000 active; inhibition, % at 2.6 µM; in the data active = inhibition above about 50%
GPR151 activ – activators of human GPR151; PathHunter beta-arrestin GPR151 cells, luminescence; activation, % at 11.2 µM; Q8TDV0; AID 1508602; 1% of 650,000 active; in the data active = activation above about 4.9%
MITF confirm – human MITF inhibition, confirmation | shares compounds with MITF inh | AlphaScreen MITF homodimerization, biotin/His-MITF beads | inhibition, % at 2.6 µM | 16% of 4,700 active;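 active = inhibition above a cutoff derived from the DMSO control wells, cut at about 28% in these data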;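 also: inhibitors lower the bead chemiluminescence by keeping MITF from dimerizing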
AlphaScreen intf2 – optically interferes with AlphaScreen signal; shares compounds with MITF inh; LysRS AlphaScreen counterscreen, signal interference, triplicate; inhibition, % at 2.6 µM; 7.6% of 4,700 active;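 active = inhibition above a cutoff derived from the DMSO control wells, cut at about 30% in these data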
Each line names hits and unclear results; the compound was inactive in the other large screens (follow-up assays come after a bar, where shown); ! = not confirmed by another sample.

CCN1C(=O)/C(=C\c2cc(C)n(-c3ccccc3C)c2C)C(C(=O)OC)=C1C	none
CCCCc1nc2sc3c(=O)[nH]cnc3c2c2c1COC(C)(C)C2	none
CC1=C(C(=O)Nc2cccc(F)c2)C(c2sccc2C)C2=C(CCCC2=O)N1 (configuration not stated)	none
O=C(N/N=C/c1cccc2cccnc12)c1ccncc1	MITF inh 96 | MITF confirm 112 | AlphaScreen intf2 100
CC1(C)CC(=O)C=C(NCCN2CCN(C(=O)Nc3ccc(Cl)c(Cl)c3)CC2)C1	MITF inh 73 | MITF confirm inactive | AlphaScreen intf2 inactive
CCOC(=O)c1c(-c2ccc(C)c(C)c2)csc1NC(=O)CN1CCN(C)CC1	MITF inh 90 | MITF confirm inactive | AlphaScreen intf2 inactive
O=C(Cn1nc(Cc2ccncc2)c2ccccc2c1=O)Nc1nc2ccccc2s1	none
O=C(CSCCc1ccncc1)Nc1nccs1	none
COC(=O)c1cc(Nc2ccc3c(c2)OCO3)c2cc(C)ccc2n1	none
COc1cccc(CN2CCN(C3CCCCCC3)CC2)c1OC	MITF inh 71 | MITF confirm inactive | AlphaScreen intf2 inactive
C=CCN1C(=O)/C(=C/c2c(N3CCCCC3)nc3ccc(C)cn3c2=O)SC1=S	none
Cc1cc2c(Nc3ccccc3C)ncnc2s1	none
COc1ccc(Oc2nc3c(C)cccn3c(=O)c2/C=C(\C#N)C(=O)N2CCOCC2)cc1	none
Cc1cc(C(=O)COc2ncnc3sccc23)c(C)n1CC1COc2ccccc2O1 (configuration not stated)	none
Cc1ncc(CO)c(/C=N/N=C/c2cccc(Cl)c2Cl)c1O	MITF inh 53.4 | MITF confirm inactive | AlphaScreen intf2 inactive
Cc1c(C2c3ccccc3Sc3ccccc32)c(=O)n(-c2ccccc2)n1C	none
O=C(CC(NCc1ccccn1)C(=O)O)Nc1cccc(Cl)c1 (configuration not stated)	MITF inh 112 | MITF confirm 84 | AlphaScreen intf2 100
C=C(C)CNC(=S)Nc1ccccc1	MITF inh 77! | MITF confirm inactive | AlphaScreen intf2 inactive
CSc1ccc(CN2CCN(C3CCCC3)CC2)cc1	MITF inh 54 | MITF confirm inactive | AlphaScreen intf2 inactive
CCCN(C1=NC2CS(=O)(=O)CC2S1)c1ccccc1 (configuration not stated)	none
O=C(c1ccccn1)N1CCC(Cn2nc(-c3ccc(F)cc3)ccc2=O)CC1	none
CC(=O)Nc1cccc(NC(=O)c2ccc(Br)cc2)c1	none
CCCOC(=O)c1ccc(NC(=O)C(C)C)cc1	none
Brc1cccc(OCCn2ccnc2)c1	MITF inh 52 | MITF confirm inactive | AlphaScreen intf2 inactive
CCc1nc2sc(C(c3ccc(C(C)C)cc3)N3CCCC3)c(O)n2n1 (configuration not stated)	MITF inh 57.3 | MITF confirm inactive | AlphaScreen intf2 inactive
CC1CN(Cc2ccccc2Cl)CC(C)O1 (configuration not stated)	MITF inh 80.3 | MITF confirm inactive | AlphaScreen intf2 inactive
NC(=O)c1cccc(-c2nc(-c3ccccc3)cnc2N)c1	none
CCCCOc1ccc(C(=O)Nc2nc(-c3ccc(OC)c(C)c3)cs2)cc1	MITF inh 64.1 | MITF confirm inactive | AlphaScreen intf2 inactive
CC(=O)Nc1ccc(-c2cnc3cccc(-c4cccnc4)c3c2)cc1	none
O=S1(=O)c2cccc3cccc(c23)N1Cc1coc(-c2ccccc2)n1	none
O=C(COC(=O)c1cc(=O)c2ccccc2o1)NCc1ccc(Cl)cc1	MITF inh 51.5 | MITF confirm inactive | AlphaScreen intf2 inactive
CC1CCCN(CCOc2ccccc2[N+](=O)[O-])C1 (configuration not stated)	MITF inh 54 | MITF confirm inactive | AlphaScreen intf2 inactive
Cc1ccc2c(c1)cc(CN(Cc1cccs1)C(=O)c1cccs1)c1nnnn12	none
C/C(CC(=O)Nc1cccc2c1CCCC2)=N\NC(=O)C(C)C	none
COc1ccccc1NC(=O)N1CCC(C(=O)Nc2cc(C)cc(C)c2)CC1	none
Cc1cc(Cl)ccc1OCCCC(=O)Nc1nnc(C(F)(F)F)s1	none
O=[N+]([O-])c1ccccc1CN1CCN(C2CCCCCC2)CC1	MITF inh 75 | MITF confirm inactive | AlphaScreen intf2 inactive
Fc1ccc(CN2CCN(Cc3cccc(Oc4ccccc4)c3)CC2)cc1	MITF inh 68.2 | MITF confirm inactive | AlphaScreen intf2 inactive
O=C1CCCN1CCn1cnc2c(NC3CCN(Cc4ccccc4)CC3)nc(Nc3ccccc3)nc21	none
Cc1ccc(NC(=O)c2sccc2-n2cccc2)cc1	MITF inh 59.1 | MITF confirm inactive | AlphaScreen intf2 inactive
COc1ccccc1Cn1c(=S)[nH]c2cc(C(=O)N3CCCCC3)ccc2c1=O	none
CC(C)CC(=O)N1CCN(Cc2cccc(C(F)(F)F)c2)CC1	MITF inh 56 | MITF confirm inactive | AlphaScreen intf2 inactive
O=C(NO)c1ccc(Br)s1	none
COc1ccc(N(C(=O)Cc2cccs2)C(C(=O)NC2CCCC2)c2ccncc2)cc1 (configuration not stated)	none
COc1cc(S(=O)(=O)N(Cc2cccs2)C2CCCC2)ccc1-n1cnnn1	none
Cc1cc(=O)[nH]c(N/N=C/c2c3ccccc3cc3ccccc23)n1	MITF inh 50.6 | MITF confirm inactive | AlphaScreen intf2 inactive
CC1Cc2ccccc2N1C(=O)CN1CCCN(CC(=O)N2c3ccccc3CC2C)CC1 (configuration not stated)	MITF inh 62 | MITF confirm inactive | AlphaScreen intf2 inactive
O=C(C#Cc1ccccc1)N1CCC2(CC1)CC2C(=O)N1CCN(C2CCCCC2)CC1 (configuration not stated)	none
O=[N+]([O-])c1ccc(S(=O)(=O)N2CCN(Cc3cccc(Cl)c3)CC2)cc1	MITF inh 64 | MITF confirm inactive | AlphaScreen intf2 inactive
O=c1c2cc3c(cc2nc(SCc2cccc(F)c2)n1Cc1ccco1)OCO3	none
C/C(CC12CC3CC(CC(C3)C1)C2)=N\NC(N)=O	MITF inh 53 | MITF confirm inactive | AlphaScreen intf2 inactive
Cc1ccnc2nc(C(=O)Nc3nc(-c4cccs4)cs3)nn12	none
O=C(c1ccccc1)N1CCN(C2CS(=O)(=O)CC2O)CC1 (configuration not stated)	MITF inh 81 | MITF confirm inactive | AlphaScreen intf2 inactive
COc1ccc(CN2CCC(C(=O)NCc3ccc(C)cc3)CC2)cc1	MITF inh 77 | MITF confirm inactive | AlphaScreen intf2 inactive
O=[N+]([O-])c1ccccc1OCCCCN1CCNCC1	MITF inh 67 | MITF confirm inactive | AlphaScreen intf2 inactive
CCCN(c1ccc(OCC)cc1)S(=O)(=O)c1cc2c(cc1Cl)NC(=O)CO2	none
COc1ccc2oc(=Nc3ccccc3)c(-c3nc4ccccc4[nH]3)cc2c1	none
COc1ccc(OC)c(NC2CCCCC2OC)c1 (configuration not stated)	MITF inh 82 | MITF confirm inactive | AlphaScreen intf2 inactive
COc1ccc(CCn2c(SCC(=O)C(C)(C)C)nc3ccsc3c2=O)cc1OC	none
O=c1c(Cl)c(Cl)cnn1-c1cccc(C(F)(F)F)c1	none
Cc1cccc(Nc2ccc(N3CCN(C(=O)Nc4ccc(F)c(Cl)c4)CC3)nn2)n1	none
